40 compounds from PubChem BioAssay (EPA / NIEHS) can be followed below.

Each structure is given as a SMILES string. Activity calls are given as the source filed them. The calls were made as follows: active = hit-call score of the fitted dose curve at least 0.9, where 1 is the maximum; inactive = score below 0.9.

The term AC50 denotes the midpoint of the concentration-response curve, whichever way the signal moves.

Read-out in this experiment: matrix metalloproteinase-10 (MMP10), MMP10 (gene 4319)
Put plainly: LTEA_HepaRG_MMP10: Life Technologies and Expression Analysis (LTEA) Assay for matrix metalloproteinase-10 (MMP10) using HepaRG (AID 2283517). The conditions noted are these: mRNA level, 48 h; actives raise or lower the signal. Here is the method:
LTEA_HepaRG is a cell based, multiplexed-readout assay that uses HepaRG, a human liver cell line, with measurements taken at 48 hours after chemical dosing on a 96-well plate.LTEA_HepaRG_MMP10 is one of 102 assay component(s) measured in the LTEA HepaRG cell culture assay. It is a marker of Fibrosis.Data from the assay component LTEA_HepaRG_MMP10 was analyzed into 1 endpoint. This assay endpoint, LTEA_HepaRG_MMP10, was analyzed with bidirectional fitting relative to DMSO as the negative control and baseline of activity. Using a type of inducible reporter, measures of mRNA induction for gain or loss-of-signal activity can be used to understand regulation of transcription factor activity. To generalize the intended target to other relatable targets, this assay endpoint is annotated to the protease intended target family, where the subfamily is matrix metalloproteinase.
A total of 1060 chemcials from the ToxCast library were tested in eight-point concentration-response experiments. Cell culture and cytotoxicity assays were conducted at Thermo Fisher Scientific's Custom Services facility (Madison, WI). A single lot of human HepaRG cells (Thermo Fisher Scientific, Frederick, MD) was used for the cell culture experiments. 96-well format collagen type I coated plates of human HepaRG cells were prepared using established methods. Briefly, cryopreserved HepaRG cells were thawed, plated at a density of approximately 100,000 cells/well in HepaRG Thaw, Plate, and General Purpose media (HPRG770, Thermo Fisher Scientific), and incubated for 48 hours. 0.5% DMSO was selected as vehicle control to balance the requisite need of DMSO in HepaRG cultures to maintain differentiation (for example, baseline metabolism, proportions of hepatocytes vs. cholangiocytes), while enabling further hepatic receptor pathway activation (for example, PXR and CAR) in response to chemical exposure. 48 hours after plating, the culture medium was replaced with HepaRG Serum-Free Incudtion Media. Cells were exposed to each test chemical in duplicate and maintained in CO2 incubators for another 48 hours. Chemical plates were thawed to room temperature and 200x concentrations of treatment groups were prepared. 8-point conentration-reponse curves were made with the highest exposure at 100 uM, followed by half-log dilutions, all in 0.5% DMSO. Each test plate contained variouse controls, induction positive controls (1mM phenobarbital), cytotoxicity positive controls ([…] aflatoxin B1), vehicle controls (0.5% DMSO), and total lysis controls (0.5% DMSO). Cell morphology images were taken using an Essen IncuCyte FLR automated microscope, with six 96-well plates imaged in about 24 minutes. Images were captured and exported and JPEG files. Spent culture media was transfered to black-well plates for the LDH assay, and remaining media was sorted at -80 C for later use. Cells were treated with RLT buffer and frozen until shipped for gene expression analysis. Total RNA was isolated from the cell suspension in 75 uL of Buffer RLT (Qiagen, Germantown, MD 20874) by Quintiles/Expression Analysis (Durham, NC) using a custom isolation procedure. Total RNA from each plate well was transferred to a preamplification plate. Fluidigm's 96.96 Dynamic ArrayTM (Fluidigm, Amsterdam, the Netherlands) technology was used for gene expression analyses by quantitative reverse transcription polymerase chain reaction (qRT-PCR, performed by Quintiles/Expression Analysis, Durham, NC)89. Standard TaqManTM Assays (Applied Biosystems/ThermoFisher Scientific, Foster City, CA) were used to assess the expression of 93 genes selected based on their selectivity and sensitivity to important hepatic receptors known to be modulated by environmental chemicals; importance in human hepatocyte functionality; and hepatotoxicity. […]
For `COC(=O)[C@H]1[C@H]2C[C@@H]3c4[nH]c5cc(OC)ccc5c4CCN3C[C@H]2C[C@@H](OC(=O)c2cc(OC)c(OC)c(OC)c2)[C@@H]1OC`, the AC50 was 25.3 µM (active). For `CC(=O)OC1CC(C)OC(C)O1` (stereo not given), the call was inactive. With `COC(=O)CCC(=O)OC`, the compound was called inactive.

With `NCCOCCOCCN`, the result was inactive. On the same count and under the same terms, under `OCC(CO)n1cnc(-c2ccc(F)cc2)c1-c1ccnc(Oc2ccccc2)n1` stands “inactive”; under `CCCCC(CC)COP(=O)(OCC(CC)CCCC)OCC(CC)CCCC` (stereo not given), “inactive”. On the same count and under the same terms, under `CC(C)c1cccc(C(C)C)c1` stands “inactive”. On to `C/C=C/c1ccc(OC)cc1`, for which the call was inactive. Still for that read-out and setting: for `Cn1cnc2c1c(=O)[nH]c(=O)n2C` the value was “inactive”; for `CC1=C(C)S(=O)(=O)CCS1(=O)=O`, “inactive”; for `O=Cc1ccccc1C=O`, “inactive”. The same measure, in the same setting: under `CO[C@@H]1COCC[C@@H]1N[C@@H]1CC[C@@](C(=O)N2CCc3ncc(C(F)(F)F)cc3C2)(C(C)C)C1` stands “inactive”; under `OCC(O)CO`, “inactive”; under `CC(C)OC(=O)C(C)(C)Oc1ccc(C(=O)c2ccc(Cl)cc2)cc1`, “inactive”. Still for that read-out and setting: under `CCCCOC(=O)CCCCC(=O)OCCCC` stands “inactive”. Take `CC(C)(C)c1ccccc1`: the compound was classed as inactive.

For the compound `CC(N)=O`, the outcome was inactive. Still for that read-out and setting: under `CCCCC(CC)COC(=O)CCCCCCCC(=O)OCC(CC)CCCC` (stereo not given) stands “inactive”; under `CCCCCCCCCC[N+](C)(C)[O-]`, “inactive”. Same read-out and setting: for `CC(C)c1cccc(C(C)C)c1NC(=O)NS(=O)(=O)c1cc(C(C)(C)O)co1` the value was “inactive”. Consider `Nc1nc(Cl)nc2c1ncn2[C@H]1C[C@H](O)[C@@H](CO)O1`, for which the AC50 is 1.72 µM (active). On to `O=[Si]=O`, for which the outcome was inactive. Still for that read-out and setting: under `CC(=O)[C@@]1(O)CC[C@H]2[C@@H]3CCC4=CC(=O)CC[C@]4(C)[C@H]3CC[C@@]21C` stands “inactive”; under `CC(=O)O`, “inactive”; under `CC(=O)OCC(COC(C)=O)OC(C)=O`, “inactive”.

Take `CN(C)CCCN1c2ccccc2Sc2ccc(Cl)cc21`: the AC50 was 85.1 µM (active).

Consider `CCOCCOCCO`, for which the result was inactive. Same read-out and setting: for `Oc1ccc(O)cc1` the value was “inactive”; for `CCCCCCCC(=O)OC`, “inactive”; for `CCC(C)N(C)C(=O)c1cc2ccccc2c(-c2ccccc2Cl)n1` (stereo not given), “inactive”. Same read-out and setting: under `CC(C)COC(=O)CCCCC(=O)OCC(C)C` stands “inactive”; under `CC(=O)CC(c1ccccc1)c1c(O)c2ccccc2oc1=O` (stereo not given), “inactive”. Same read-out and setting: under `Cc1ccc(C(C)(C)C)c(O)c1` stands “inactive”; under `O=C(NS(=O)(=O)/C=C/c1cccs1)c1ccc(F)cc1Br`, “inactive”; under `C#CC(O)C(CC)CCCC` (stereo not given), “inactive”. As to `O=C(N[C@@H](c1ccccc1)[C@@H]1CCCCN1)c1cccc(C(F)(F)F)c1Cl`, the AC50 is 35 µM (active).

Take `CCCC[C@H]1CN(CC2CCOCC2)C(=O)OC12CCN(C1(C)CCN(C(=O)c3c(C)ncnc3C)CC1)CC2`: the compound was called inactive.

In the case of `Cc1cc(Cc2ccc(N)c(C)c2)ccc1N`, the compound was called inactive. Same read-out and setting: under `NC=O` stands “inactive”; under `Cc1ccc(-c2cc(C(F)(F)F)nn2-c2ccc(S(N)(=O)=O)cc2)cc1`, “inactive”.
